PubChem BioAssay AID1259312 (Keith Lab, Institute of Cancer Science, University of …, 2017)
Among all 4,500 compounds or so, about 200 (4.4%) were called active. The entries come from a sample that favours actives as a whole. Values without a mark were called inactive.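 How the source made its calls: active means cell survival measured by absorbance rises more than 2.5-fold over infected cells without compound; inactive means the rest.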

Test: survival after telomere uncapping, modulators, primary screen, cell-based (AID 1259312);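 further: virus expresses mutant telomerase RNA that uncaps telomeres and kills cells; compound added 2 days after infection so exposure lasts 3 days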
Settings: HCT116 + Ad-hTR-mut, MTT, 5 d; at 10 µM, stronger effect = higher value

Compound | fold change
COC(=O)c1nonc1N | -1.05
CCN(CC)CCNc1ccc(Cl)cc1[N+](=O)[O-] | 3.03 (active)
N#Cc1cnn2cc([N+](=O)[O-])cnc12 | -1.15
COc1cccc2c(C)nc(N=C(N)N)nc12 | 1.65
Cc1cc(C)n2[nH]c(=O)c([N+](=O)[O-])c2n1 | 1.66
O=S(=O)(Nc1ccc(F)c(Cl)c1)c1ccc(Cl)cc1 | 2.99 (active)
Oc1ccc2ccccc2c1N=Nc1ccccc1 | inactive
N#CC1=C(N)n2c(s/c(=C/c3ccc(Cl)cc3Cl)c2=O)=C(C#N)C1c1ccc(Cl)cc1Cl (stereo not given) | 1.33
COC(=O)C1=C(N)C(C(=O)OC)=c2s/c(=C/c3cccnc3)c(=O)n2C1c1cccnc1 (stereo not given) | 1.8
Cc1nc2ccccc2nc1NO | active
O=c1cc(-c2cccc(O)c2)oc2cc(O)ccc12 | -1.53
O=C(O)CCCn1c(=O)n(CCCC(=O)O)c2ccccc21 | 3.81 (active)
CN(C)c1ccc(N2CC(=O)SC2=NC#N)cc1 | -2.16
OCc1ccccc1O[C@@H]1O[C@H](CO)[C@@H](O)[C@H](O)[C@H]1O | 1.37
CC(C)CC(N)C(N)=O (stereo not given) | -2.69
Cc1ccc2[nH]c3nc4ccccc4nc3c2c1 | -1.34
COc1ccc(N=Nc2c(N)n[nH]c2N)cc1 | active
N#CC1=C(N)Oc2c(c3ccccc3oc2=O)C12C(=O)Nc1ccc(Br)cc12 (stereo not given) | 2.59 (active)
O=c1[nH]nc(CSCc2ccc3nsnc3c2)[nH]1 | active
COc1ccc(C2C3CCC=C3C(C#N)=C(N)C2(C#N)C#N)c(OC)c1 (stereo not given) | 1.26
CNCC1COCCO1 (stereo not given) | -2.02
C=CCNC(=O)c1nn(C)c(=O)c2ccccc12 | -1.08

Compound | fold change
OC[C@@H]1OC(O)[C@@H](O)[C@H](O)[C@H]1O[C@H]1O[C@H](CO)[C@@H](O)[C@H](O)[C@H]1O (stereo not given in full) | 3.84 (active)
Cc1ccc(-c2c(C#N)c(N)nc3c2CCCC3)c(C)c1 | 1.09
COc1ccc2c(c1)-c1c(ssc1=S)C(C)(C)N2C(=O)CSc1ncn[nH]1 | -3.53
COc1ccc(N/C=C(\C#N)C(N)=S)cc1OC | -3.68
CC(=O)N1CCCc2cc(S(=O)(=O)NC(C)(C)C)ccc21 | -1.21
O=C(NC1(C(=O)O)CCc2ccccc2C1)OCC1c2ccccc2-c2ccccc21 (stereo not given) | -1.79
O=C1N=C(N2CCCC2)S/C1=C\c1ccc(Cl)cc1 | -1.52
N#CC1(C#N)C(c2ccc(Cl)cc2Cl)C(C(=O)c2ccccc2)N2c3ccccc3C=CC21 (stereo not given) | 1.29
CC(=O)N/C(=N/c1nc(C)cc(C)n1)Nc1ccc(F)cc1F | inactive
c1ccc(-c2nc(-c3cccnc3)[nH]c2-c2ccccc2)cc1 | 1.14
Oc1ccc2ccccc2c1C=Nc1ccc(Cl)cn1 | active
O=C(O)Cn1c(O)c(/C=C2/C=c3ccccc3=NC2=O)sc1=S | inactive
O=C1CSc2ccc(NC(=O)C3CCCC3)cc2N1 | 1.29
COc1ccc(S(=O)(=O)N2CCN(C)CC2)cc1 | -1.28
Oc1ccc(Br)cc1C=Nc1ccc(I)cc1 | active
Cc1c(Br)c([N+](=O)[O-])nn1CC(=O)O | 1.12
O=c1[nH]c(O)c(C=Nc2ccccc2Br)c(=O)[nH]1 | inactive
CC(C)=NNc1nccc2ccccc12 | -1.17
CCCN1CC=C2C(C#N)=C(N)C(C#N)(C#N)[C@H](c3ccsc3)[C@H]2C1 | 2.9 (active)
Cc1ccc(-c2n[nH]c(=S)n2C)cc1Cl | -1.92
Cc1nc2ccc3ccccc3c2s1 | -2.18
N#CC1=C(N)C(C#N)=c2s/c(=C/c3ccc(F)cc3)c(=O)n2C1c1ccc(F)cc1 (stereo not given) | 2.25

Compound | fold change
C/C(Cn1nnc2ccccc21)=N\NC(=O)c1c[nH]c2ccccc12 | -2.58
CCCCc1ccc(C2C(C#N)=C(N)OC3=C2C(=O)CC(C)(C)C3)s1 (stereo not given) | 2.3
Fc1ccc(-c2cnc3ccccc3n2)cc1 | -2.09
CN1CCN(Cc2cc(Cl)c3cccnc3c2O)CC1 | 3.37 (active)
O=S(=O)(c1ccc(NC(=S)Nc2ccccc2)cc1)N1CCCCC1 | -2.08
CCCCNC(=O)OCCSC(=S)NCCC | 2.45
O=S1(=O)CCC(SCc2nnc(-c3ccccc3)o2)C1 (stereo not given) | -1.78
N#CC1(C#N)C(c2c(F)cccc2Cl)[C@@H](C(=O)c2ccc(F)cc2)N2c3ccccc3C=C[C@@H]21 (stereo not given in full) | 3.43 (active)
Cc1nccn1CCC1CCNCC1 | 3.27 (active)
Oc1ccc2ccccc2c1C=NCCCCCCN=Cc1c(O)ccc2ccccc12 | inactive
O=C1CN(C(=O)Cn2c(=O)oc3ccccc32)c2ccccc2N1 | -1.03
CCN(C(=O)c1sc(NC(=O)CCl)c(C#N)c1C)C1CCCCC1 | -1.18
Cc1ccc2c(c1)c1c3n2CCN(c2nc(-c4ccc(Cl)cc4)cs2)C3CCC1 (stereo not given) | 1.42
CN(C)CCCN1C(=O)C(O)=C(C(=O)c2cccs2)C1c1cccs1 (stereo not given) | -1.86
COc1ccc(C2C3=C(Nc4ncnn42)c2ccccc2CC3)cc1OC (stereo not given) | inactive
O=C(O)C1CC(=O)N(CC2CCCO2)C1 (stereo not given) | -1.58
c1ccc2cc3[nH]c(CN4CCOCC4)nc3cc2c1 | 1.25
COC(=O)C1=C(CSCc2ccco2)NC(=O)NC1c1ccc(C)cc1C (stereo not given) | -1.35
N#C/C(=C\c1ccccc1/C=C(\C#N)c1ccc2c(c1)OCO2)c1ccc2c(c1)OCO2 | 1.78
Cc1cc(C)nc(SCCC(=O)O)n1 | -2.76
CC(C)(C)c1cc(C(C)(C)C)c(O)c(C(C)(C)C)c1 | -1.04
COc1ccc(N2C(=O)/C(=C\N3CCN(C)CC3)SC2=S)cc1 | -1.11

Compound | fold change
COc1ccc(-c2nn(CN3CCN(C(c4ccccc4)c4ccccc4)CC3)c(=S)n2C)cc1 | -1.05
O=C(O)CC1CCCCO1 (stereo not given) | -1.75
CC1Oc2ccc(S(=O)(=O)NCC3CCCO3)cc2NC1=O (stereo not given) | -1.21
N#CC1=C(N)n2c(s/c(=C\c3ccc(Cl)cc3)c2=O)=C(C#N)C1c1ccc(Cl)cc1 (stereo not given) | -1.6
OC[C@H]1O[C@@H](O[C@@H]2[C@@H](CO)O[C@](O)(CO)[C@H]2O)[C@H](O)[C@@H](O)[C@H]1O | 1.55
CCOC(=O)C(C(C)=O)C(C(C)=O)C(=O)OCC (stereo not given) | 1.67
CCOC(=O)CO/N=C(\C(=O)O)c1ccn[nH]1 | inactive
C1=NC(Cc2cccc3ccccc23)NC1 (stereo not given) | 4.23 (active)
CC1(C)[C@H]2CCC1(CS(=O)(=O)N(C1CCCCC1)C1CCCCC1)C(O)C2 (stereo not given in full) | -1.17
Cn1c(=O)oc2ccc(S(=O)(=O)Nc3ccc4c(c3)n(C)c(=O)n4C)cc21 | -1.89
COc1cc(OC)cc([C@@H]2[C@@H](C(C)(C)C)C(C#N)(C#N)[C@H]3C=Cc4ccccc4N23)c1 | 1.39
CCCCCCCN=C(C)c1c(C(F)(F)F)[nH]n(-c2nc3ccccc3s2)c1=O | active
O=S(=O)(Oc1ccc(N=Cc2cccs2)cc1)c1ccc(Cl)cc1 | 2.24
O=C1CN(C(=O)CSC2CCS(=O)(=O)C2)c2ccccc2N1 (stereo not given) | -1.24
Cc1nc2ccccc2nc1C | -2.23
CS(=O)(=O)N1CCc2cc(S(=O)(=O)N3CCC(c4ccccc4)CC3)ccc21 | 1.49
O=[N+]([O-])c1ccc(Cl)c(S(=O)(=O)N2CCOCC2)c1 | 3.45 (active)
CN1C(=O)c2ccc([N+](=O)[O-])cc2C1=O | 1.34
[O-][n+]1onc(C(c2ccccc2)c2ccccc2)c1C(c1ccccc1)c1ccccc1 | -1.76
CCOC(=O)c1c(N)sc(C(=O)N2CCCCC2)c1C | -1.62
CC(C)(C)c1[nH]nc2c1C(c1ccc(F)cc1)C(C#N)=C(N)O2 (stereo not given) | 1.28
O=S1(=O)N=C(N2CCCc3ccccc32)c2ccccc21 | 1.46

Compound | fold change
CC(=O)Nc1sc2c(c1C(=O)O)CCCC2 | 2.88 (active)
Cn1c(Cc2ccccc2)n[nH]c1=S | -1.19
ON=C1C2CC3CC(C2)CC1C3 | -1.41
O=C(O)/C=C/C(=O)NC1CCCCNC1=O (stereo not given) | -1.55
CC(=O)Nc1ccc(S(=O)(=O)N2CCCC2C(=O)NC2CC2)cc1 (stereo not given) | -1.03
COc1ccc(C(O)c2nccn2C)cc1OC (stereo not given) | -1.55
CN(c1ccccc1)c1nc(N)nc(CSc2nnc(-c3ccc(F)cc3)n2C)n1 | 1.9
O=S(=O)(c1ccc(Oc2ccc(Br)cc2)cc1)N1CCOCC1 | -1.23
O=C(O)C1CCS(=O)(=O)C1 (stereo not given) | 2.36
O=C1CCC(=O)N1CCCCCCN1C(=O)CCC1=O | -1.37
O=[N+]([O-])c1ccc(N2CCN(S(=O)(=O)c3ccc(Cl)cc3)CC2)cc1 | -1.84
CCOC(=O)c1c(NC(=O)C23CC4CC(CC(C4)C2)C3)sc2c1CCN(C(=O)OCC)C2 | -1.15
NC(=O)c1c(NC(=O)CN2CCOCC2)sc2c1CCCC2 | -1.32
CCCc1cc(=O)oc2cc(O)cc(O)c12 | 1.04
Oc1c(Br)cc(Br)cc1C=Nc1ccc(Br)cc1 | inactive
C[C@H](CCC(=O)O)[C@H]1CC[C@H]2[C@@H]3[C@H](O)C[C@@H]4C[C@H](O)CC[C@]4(C)[C@H]3C[C@H](O)[C@]12C | -1.01
O=[N+]([O-])c1ccc(Cl)cc1N1CCN(CCO)CC1 | 2.17
Brc1ccccc1-c1nnc(C(c2ccccc2)c2ccccc2)o1 | -1.33
CC(=O)N1c2ccccc2C2(C)C(C1(C)C)C2(Cl)Cl (stereo not given) | 4.16 (active)
O=S(=O)(c1ccccc1)N1CCN(C(c2ccccc2)c2ccccc2)CC1 | 3.51 (active)
Cc1cc(/C=c2\sc3nc4ccccc4n3c2=O)c(C)n1C1CCCC1 | -1.02
CSCCC(C(=O)O)N1C(=O)/C(=C2/C(=O)N(C)c3ccccc32)SC1=S (stereo not given) | -1.54
